The source of these data is ChEMBL document CHEMBL3988442, “University of Dundee, Small-Polar-MMV Screening Library” (2021).

The experiment has as its target T1, Arginase-2, mitochondrial (Homo sapiens) (UniProt P78540).
T1 sequence (whole entry): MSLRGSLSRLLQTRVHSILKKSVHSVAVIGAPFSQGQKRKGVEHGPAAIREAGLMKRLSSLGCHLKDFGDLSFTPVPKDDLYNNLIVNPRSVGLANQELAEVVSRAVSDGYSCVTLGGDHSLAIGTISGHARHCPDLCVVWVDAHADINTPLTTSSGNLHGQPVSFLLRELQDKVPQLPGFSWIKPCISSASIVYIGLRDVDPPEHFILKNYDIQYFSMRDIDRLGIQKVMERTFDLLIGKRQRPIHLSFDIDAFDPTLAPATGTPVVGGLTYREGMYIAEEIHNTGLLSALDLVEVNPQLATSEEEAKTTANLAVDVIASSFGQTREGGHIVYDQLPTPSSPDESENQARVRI
In words: in vitro enzyme assay to detect the production of urea directly proportional to the activity of Arginase II. Type of experiment: functional. The settings on record: 30 µM. The arrangement: scale not given: in the data most compounds retested in dose-response had high values.
As to `Cc1cccc(OCC(O)CN2CCN(c3nccs3)CC2)c1` (configuration not stated), the Percent Effect stood at 3.78%. With `Cc1ccc(-c2nc(CN3CC(n4nc(C)cc4C)C3)no2)cc1` the figure was 3.78%; with `CNC(=O)[C@H]1C[C@@H]2CN(C(=O)c3cccnc3)C[C@@H]2N1S(C)(=O)=O`, 5.95%. In the case of `Cc1ccc(C(C(=O)O)N2CCCN(Cc3ccccn3)CC2)c(F)c1` (configuration not stated), the Percent Effect is 8.11%. The result for `CC(C)c1ncc(CN2CCOC(C(=O)Nc3ccccc3)C2)cn1` (configuration not stated) reads 3.78%; that for `Cc1ccc([C@@H]2CN(S(=O)(=O)c3ccccc3)C[C@H]2N(C)C)cc1`, 3.78%. With `CNC(=O)[C@H]1C[C@@H]2CN(C(=O)c3ccc(C)o3)C[C@@H]2N1S(C)(=O)=O` the figure was 1.62%. On to `COc1ccccc1Oc1ncccc1CNC(=O)[C@@H](N)CCO`, for which the Percent Effect was -12.4%. On to `COc1ccc(NC2CCc3c2[nH]c(=O)n(C2CCCCC2)c3=O)cc1` (configuration not stated), for which the Percent Effect was determined as 4.87%. In the case of `COc1ccc(C(=O)N2C[C@@H](C(=O)O)[C@H](c3ccccc3)C2)c(O)c1`, the Percent Effect amounted to 9.19%. `Cc1noc(C)c1C(=O)N1CCCC(c2nccn2Cc2cscn2)C1` (configuration not stated): the Percent Effect came out at 5.95%. `COCCC(=O)NCC1COc2cc(OC)ccc2C1` (configuration not stated): the Percent Effect is 5.95%. In the case of `COC(=O)c1ccc(C2SC(C)=Nc3c2c(=O)[nH]n3C2CCCC2)cc1` (configuration not stated), the Percent Effect is 11.3%. On to `Cc1cccc(C(=O)N2CCCC(c3nccn3Cc3cscn3)C2)n1` (configuration not stated), for which the Percent Effect is 9.19%.

With `OC(CN(Cc1ccccc1)Cc1ccon1)c1cccs1` (configuration not stated), the Percent Effect is 8.11%. For `CC(C)(C)OC(=O)Cn1cccc(S(=O)(=O)N2CCCC2)c1=O`, the Percent Effect is 7.03%.

With `COc1ccccc1Oc1ncccc1CNC(=O)[C@H](C)O`, the Percent Effect came out at 4.87%. `COc1cc(C2SC(C)=Nc3c2c(=O)[nH]n3C2CCCC2)ccc1O` (configuration not stated): the Percent Effect amounted to 3.78%.

For `CN(C)c1ncccc1CNC(=O)N(Cc1ccccc1F)C1CC1`, the Percent Effect turned out to be 8.11%. Take `CS(=O)(=O)NCCC(=O)N1CCCC1c1noc(C2CC2)n1` (configuration not stated): the Percent Effect came out at 11.3%.

For `O=C(NCc1ccccn1)[C@]12COC[C@H]1CN(Cc1ccccc1F)C2`, the Percent Effect was determined as 4.87%.

Regarding `Cc1ccc(CCNC(=O)N2CCC(Cc3cnn(C)c3)C2)cn1` (configuration not stated), the Percent Effect amounted to 7.03%.
